For 90 compounds, inhibition results are on record in PubChem BioAssay AID2058 (Sanford-Burnham Center for Chemical Genomics, 2009).

SMILES strings stand for the structures. In all, about 290,000 compounds went through this assay and about 150 (0.052%) were called active. The sample holds actives, similar compounds and a random draw of the others, so the mix is not that of the screen.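 How the source made its calls: active means inhibition of at least 50% with at least 30 cells and total cytoplasm GFP at most 10,000,000; inconclusive means under 30 cells or total GFP of 10,000,000 plus; inactive means the rest.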 Potency and affinity values are given separately.

The test deals with G-protein coupled receptor 35 (Homo sapiens) (UniProt Q9HC97). The test is described as follows: GPR35 antagonists blocking zaprinast-driven arrestin recruitment, primary screen, imaging, U2OS, beta-arrestin-GFP, zaprinast agonist (AID 2058). The conditions noted are these: U2OS GPR35 beta-arrestin-GFP translocation imaging, zaprinast antagonism; at 10 µM; active compounds read high.
G-protein coupled receptor 35 (Homo sapiens), sequence (Q9HC97 whole entry, looked up): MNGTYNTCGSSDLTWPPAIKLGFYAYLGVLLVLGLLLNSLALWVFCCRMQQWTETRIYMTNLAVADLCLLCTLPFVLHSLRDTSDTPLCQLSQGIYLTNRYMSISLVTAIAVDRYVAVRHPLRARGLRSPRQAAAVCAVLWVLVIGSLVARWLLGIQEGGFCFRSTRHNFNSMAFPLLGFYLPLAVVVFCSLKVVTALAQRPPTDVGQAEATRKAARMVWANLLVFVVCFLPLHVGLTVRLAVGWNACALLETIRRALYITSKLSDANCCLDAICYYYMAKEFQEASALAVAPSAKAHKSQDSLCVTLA
With `COc1ccc(OC)c(N(CC(=O)Nc2ccc3c(c2)OCCO3)S(C)(=O)=O)c1`, the inhibition is -8.2% (inactive). For the compound `COc1ccc(OC)c(NC(=O)C2CCN(S(=O)(=O)c3cccs3)CC2)c1`, the inhibition was 4.3% (inactive).

On to `CCCCC1=CC2=CC(=O)C(C)(OC(=O)CC)C(=O)C2=CN1C(CO)CO` (stereo not given), for which the inhibition was -6.6% (inactive).

As to `N#Cc1c(Cl)nc(SCc2ccccc2)nc1-c1ccccc1`, the inhibition is 10.7% (inactive).

On to `NNC(=O)c1sc(-c2ccc(Cl)cc2)cc1N`, for which the inhibition is 10.1% (inactive). Consider `CC1CCN(S(=O)(=O)c2cccc(S(=O)(=O)N3CCCC3)c2)CC1`, for which the inhibition was 4.8% (inactive). To `O=C(O)c1ccc(Nc2cc(Cl)c3nonc3c2[N+](=O)[O-])cc1` belongs 8.7% (inactive); to `Cn1c(=O)[nH]c(=O)c2c1nc(Sc1nc3ccccc3s1)n2Cc1ccccc1`, 13.4% (inactive); to `CCOC(=O)C1=C(Cc2ccc(F)cc2)C(=O)c2ccccc2C1=O`, 11.7% (inactive). Regarding `CCOc1ccccc1/C=N/NC(=O)Cc1csc(Nc2cccc(C(F)(F)F)c2)n1`, the inhibition is 20% (inactive). To `CC(C)CC(NS(=O)(=O)OCC(Cl)(Cl)Cl)c1ccccc1` (stereo not given) belongs 6.5% (inactive); to `CCN1CC=C2C(C#N)=C(N)C(C#N)(C#N)C(CCc3ccccc3)C2C1` (stereo not given), 90.4% (active).

With `CC[n+]1c(C=C2C=C(C)OC(C)=C2)sc2ccccc21`, the inhibition is 11.8% (inactive). To `CN(C)/C=C1\SC(=S)N(c2ccc(F)cc2)C1=O` belongs 9.5% (inactive); to `CCCN1C(=O)/C(=C/c2c(N3CCNC(=O)C3CC(=O)OCC)nc3c(C)cccn3c2=O)SC1=S` (stereo not given), 33% (inactive). To `O=C(CNC(=O)N1CC(=O)Nc2ccccc21)Nc1ccc(F)c(Cl)c1` belongs -6.4% (inactive). On to `Cc1[nH]c2ccccc2c1/C=C/c1nc2ccccc2c(=O)[nH]1`, for which the inhibition is -11.7% (inactive). Turning to `CCCc1c(O)nc(SCC(=O)NCc2ccco2)[nH]c1=O`, the inhibition was -14.7% (inactive). In the case of `O=C(Nc1nc(-c2cccc([N+](=O)[O-])c2)cs1)C(c1ccccc1)c1ccccc1` it was 0.8% (inactive); in that of `CCn1c(CNC(=O)c2ccc(Cl)cc2)nnc1SCC(=O)N1CCOCC1`, -15.6% (inactive). In the case of `N#C/C(=C/c1ccc(N2CCOCC2)o1)c1ccc(Cl)cc1` it was -12.2% (inactive). In the case of `O=C(CCn1cccn1)Nc1ccc2c(c1)OCCO2` it was 18.7% (inactive). For `CC(C)(C)OC(=O)N1CC=C2C(C#N)=C(N)C(C#N)(C#N)[C@H](c3cccnc3)[C@H]2C1`, the inhibition was 3.8% (inactive). In the case of `Cc1ccc(-c2nnc(N3CC(C)OC(C)C3)c3ccccc23)cc1` (stereo not given) it was 13.6% (inactive); in that of `CC(NC(=O)CN1CCCC1)C12CC3CC(CC(C3)C1)C2` (stereo not given), 1.4% (inactive). In the case of `Cc1ccccc1Cn1c2ccccc2c2cnn(CC(=O)NCCCN3CCN(C)CC3)c(=O)c21`, the inhibition is -6.2% (inactive). For the compound `O=C(O)COc1ccc(/C=C/C(=O)c2ccc3ccccc3c2)cc1`, the inhibition is 12.2% (inactive). To `Cc1ccc(NC(=O)COc2ccccc2C(=O)Nc2ccccc2)cc1Cl` belongs -17.7% (inactive); to `CCC1(C)Cc2ccccc2-c2[nH][nH]c(=O)c21` (stereo not given), -5.1% (inactive); to `CN1CC=C2C(C#N)=C(N)C(C#N)(C#N)C(Cc3ccccc3)C2C1` (stereo not given), 53.4% (active). As for `CC(=O)Nc1ccc(C(=O)/C=C/c2ccco2)cc1`, the inhibition was -4.1% (inactive). In the case of `Cn1cc(CN2CCC(n3nccc3NC(=O)c3ccccc3Cl)CC2)cn1` it was -15.2% (inactive). Turning to `CCN(CC)c1ccc2c(C)c(Cl)c(=O)oc2c1`, the inhibition was 8.4% (inactive).

As to `O=C(CCCN1C(=O)/C(=C\c2cccs2)SC1=S)Nc1ccc(C(=O)O)cc1`, the inhibition was 13.3% (inactive). To `Cc1oc(=O)c(NC(=O)c2cccc(Cl)c2)cc1C(=O)c1ccccc1` belongs -3% (inactive). In the case of `Cc1ccc(CCNC(=O)CCS(=O)(=O)c2ccc(Br)cc2)cc1`, the inhibition was 3.1% (inactive). In the case of `Cc1ccccc1COc1ccc2oc(C)c(C(=O)O)c2c1` it was -10.4% (inactive); in that of `CC(C)(C)C(=O)C[n+]1ccccc1`, -9.2% (inactive); in that of `COC(=O)c1cc(NC2c3ccccc3C(=O)N2c2cccnc2)cc(C(=O)OC)c1` (stereo not given), -4% (inactive). In the case of `CC(=C\c1ccccc1)/C=C1/SC(=O)N(CCCC(=O)Nc2ccc(C(=O)O)cc2)C1=O` it was 108% (active). Take `O=C(CCCN1C(=O)/C(=C/c2cccs2)SC1=S)Nc1ccc(O)c(C(=O)O)c1`: the inhibition is 99.6% (active). In the case of `O=C(NC1CCCCCC1)C1CCCN(S(=O)(=O)c2cccs2)C1` (stereo not given), the inhibition was -5.5% (inactive). As for `CSc1nc(Cl)c(C#N)c(-c2ccc(C)cc2)n1`, the inhibition is 61.8% (active).

In the case of `CCC1CCCCN1S(=O)(=O)c1ccc(NC(=O)c2ccncc2)cc1` (stereo not given), the inhibition was -21.5% (inactive). To `CC1(C)CC(NCCN2CCN(C3=CC(=C(C#N)C#N)CC(C)(C)C3)CC2)=CC(=C(C#N)C#N)C1` belongs -1% (inactive).

As to `COC(=O)c1cccc(NC(=O)c2nn(C(C)C)c(=O)c3ccccc23)c1`, the inhibition is 25.1% (inactive).

Regarding `Fc1ccc(-[n+]2nc(Nc3ccccc3)sc2-c2ccc(OCc3ccccc3)cc2)cc1`, the inhibition is 8.3% (inactive).

`Cc1cc(NC(=O)CSc2nnc(-c3c[nH]c4ccccc34)n2-c2ccc(Cl)cc2)no1`: the inhibition is 3.9% (inactive).

On to `CCOC(=O)CC1C(=O)NCCN1C1CCCC1` (stereo not given), for which the inhibition was 9.7% (inactive). Regarding `CC(C)C(C)NC(=O)CN1C(=O)NC2(CCc3ccccc32)C1=O` (stereo not given), the inhibition is 9.4% (inactive). For `Cc1ccc(-c2c(C(=O)N/N=C/c3ccc(C)o3)nnn2-c2nonc2N)cc1`, the inhibition was 9.3% (inactive). As for `CCCOC(=O)c1ccc(Nc2cc(C)nc3ncnn23)cc1`, the inhibition is 11.5% (inactive).

Consider `CC[n+]1c(/C=C/c2ccc(N(C)C)cc2)ccc2ccccc21`, for which the inhibition is 6.3% (inactive).

As for `CCOC(=O)c1c(-c2ccccc2)csc1NC(=O)/C(C#N)=C/c1ccc(OC)c(OC)c1`, the inhibition is -10.8% (inactive). To `CC(C)N1C(=O)S/C(=C/c2ccc(Sc3nc4ccccc4[nH]3)o2)C1=O` belongs -6.1% (inactive); to `CCN(C(=O)C(C)OC(=O)C1C(C(=O)OC)=C(C)NC(C)=C1C(=O)OC)c1ccccc1` (stereo not given), -20.3% (inactive); to `CCOc1ccc(CNc2ccc3c(c2)nc(C)n3C)cc1`, 4.9% (inactive). With `Cc1cc(-c2nnc(SCC(=O)Nc3ccccc3Cl)n2C)no1`, the inhibition was 18.2% (inactive). To `Cc1ccc(CNC(=S)NC2CCCCC2)cc1` belongs -8.5% (inactive). To `Cc1cccc(/C=C2/S/C(=N/N=C3\CC4CCC3(C)C4(C)C)NC2=O)c1` (stereo not given) belongs 1.3% (inactive); to `CC(C)(C)c1ccc2c(c1)C(=O)c1ccccc1C2=O`, -1.9% (inactive); to `COC(=O)CSc1nc2ccc(NC(=O)c3ccccc3C(=O)N3CCOCC3)cc2s1`, -10.4% (inactive). For the compound `O=C(/C=C/c1cccs1)c1cc(Cl)ccc1O`, the inhibition is -8.1% (inactive). `CCOC(=O)c1ccc(NC(=O)CCc2c(C)nc3ncnn3c2C)cc1`: the inhibition was 10.9% (inactive). In the case of `COc1ccc2c(c1)c(/C=C/c1cc[n+](C)cc1)cn2C` it was 48.7% (inactive); in that of `Cc1ccc(NC(=O)c2nc[nH]c2C(=O)N[C@@H](C)c2ccccc2)cc1`, 53.8% (inactive); in that of `Cc1ccc(C2C3CSCC=C3C(C#N)=C(N)C2(C#N)C#N)cc1` (stereo not given), 1.6% (inactive). In the case of `CCn1c(CC(=O)Nc2ccccc2F)nnc1SCC(=O)N1CCN(c2ccccc2)CC1` it was -10.6% (inactive); in that of `Cc1cc(=O)cc(C)n1-c1ccc(Cl)cc1`, -8.7% (inactive); in that of `Cc1ccc(Cn2ncc(Cl)c(Cl)c2=O)cc1`, 33.1% (inactive). In the case of `CCOc1ccc(NC(=O)C(C)Oc2ccccc2C(=O)Nc2cccc(Cl)c2Cl)cc1` (stereo not given) it was 12.3% (inactive); in that of `N#CC1=C(N)C(C#N)(C#N)[C@H](c2ccncc2)[C@H]2CN(C(=O)OCc3ccccc3)CC=C12`, 1% (inactive). Turning to `O=C(Nc1ccc(S(=O)(=O)Nc2ccccc2)cc1)c1ccc(CN2CCOCC2)cc1`, the inhibition was -0.3% (inactive). In the case of `CC(NS(=O)(=O)OCC(Cl)(Cl)Cl)c1ccc(Br)cc1` (stereo not given) it was 2.8% (inactive); in that of `CC(C)(C)NC(=O)CN(C(=O)C(=O)Nc1ccc2c(c1)OCCO2)C1CCCC1`, 15.5% (inactive); in that of `C/C(=N\NC(=O)c1cc(-c2ccc(C)s2)[nH]n1)c1ccncc1`, -6.8% (inactive). For the compound `O=C(COC(=O)Cc1ccsc1)Nc1ccc(Cl)c(S(=O)(=O)N2CCOCC2)c1`, the inhibition is 23.9% (inactive). In the case of `CCN(CC)c1ccc(/C=C(\C#N)c2ccccn2)cc1` it was 15.1% (inactive); in that of `C=CCCCCCCCCc1nc(SCC(C)=O)n[nH]1`, 18.4% (inactive). With `CCOCC(O)CS(=O)(=O)c1ccccn1` (stereo not given), the inhibition was -4.6% (inactive). In the case of `COCC(C)NC(=S)Nc1ccccc1[N+](=O)[O-]` (stereo not given) it was -3.3% (inactive); in that of `O=C(Nc1ccccc1)C1=C[C@@H](c2csc3ccccc23)C[C@@H](OCc2ccc(CO)cc2)O1`, -24.8% (inactive). To `CCn1c2ccccc2c2cc(NC(=O)c3ccc([N+](=O)[O-])cc3)ccc21` belongs -16.2% (inactive); to `COc1ccc(NC(=O)/C(Cl)=C(/Cl)S(=O)Cc2ccccc2Cl)cn1` (stereo not given), 115% (active).

In the case of `CCOC(=O)N1CC=C2C(C#N)=C(N)C(C#N)(C#N)[C@H](c3ccccc3OCC)[C@H]2C1`, the inhibition is 2.1% (inactive). In the case of `Cc1cc(-c2nn(-c3ccccc3F)cc2CN2CCCC(CO)C2)c(C)s1` (stereo not given) it was 19.6% (inactive); in that of `O=C(NNC(=S)Nc1ccc(F)cc1F)c1ccco1`, -12.7% (inactive). In the case of `O=C(Nc1ccc(Cl)c(S(=O)(=O)N2CCOCC2)c1)c1ccccc1-c1ccc(C(F)(F)F)cc1` it was -5.3% (inactive). In the case of `Cc1ccccc1N1CCN(C2CCCN(C(=O)c3ccc(Cl)s3)C2)CC1` (stereo not given) it was 0.1% (inactive). On to `COc1cc(/C=N/NC(=O)CC2(C)OCCCO2)ccc1OCc1ccccc1`, for which the inhibition is -7.2% (inactive).
